Source: PubChem (Broad Institute)
Tg IFNy HTS: inhibitors of Toxoplasma gondii growth with IFN-gamma; AID 1259416; 69,000 tested, 3.8% active; activity change, negative = inhibition, % (test concentration not listed); Toxoplasma gondii growth in IFN-gamma-treated host cells; stronger effect = lower value; in the data active means activity change below about -70%, passing the limit was not always enough;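 further: host cells are HeLa cells infected with Toxoplasma gondii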
Active calls of the source: *; i = inactive. The entries come from a sample that favours hits as a whole.

SMILES	Tg IFNy HTS
COc1cc(NS(C)(=O)=O)ccc1Cc1c2ccccc2nc2ccccc12	-83*
N=C(N=C(N)N)N1CCOCC1	11
OC(CCCN1CCCCC1)(c1ccccc1)c1ccccc1	0
CCSc1nc(CC(=O)NC(C)Cn2nc(C)cc2C)cs1 (stereo not given)	19
Cc1ccc(-c2nc(CSc3nc4c(c(=O)[nH]3)CN(C(C)C)CC4)c(C)o2)cc1	-7
Cn1c(=O)c2c(nc(N3CCN=C3SCC(N)=O)n2Cc2ccccc2)n(C)c1=O	-11
COc1cccc(CNc2nc(-c3nnc(-c4cccc(Cl)c4)o3)nc3ccccc23)c1	-86*
Clc1cccc(CN2CCN(Cc3ccnn3-c3ccccc3)CC2)c1	-10
CC(C)CC(=O)Nc1ccc(S(=O)(=O)N2CCC3(CC2)Nc2ccccc2-n2cccc23)cc1	1
CC(C)c1ccc(S(=O)(=O)N2CCC3(CC2)COCCN(Cc2cccnc2)C3)cc1	-31
CS(=O)(=O)c1cccc(C(=O)Oc2ccccc2)c1	-32
Nc1ncnc2c1ncn2CCOCP(=O)(O)O	8
CCCc1cc(C(=O)Nc2cnn(Cc3ccc(F)cc3)c2)n[nH]1	-90*
O=C(Nc1ccc(Cl)cc1)OC1CN(C(c2ccccc2)c2ccccc2)C1	-59
O=C(NCc1cccc(Br)c1)c1nc(N2CCOCC2)c2ccccc2n1	-53
COc1ccc(-c2nc(Nc3cc(C)cc(C)c3)c3ccccc3n2)cc1	-36
Oc1ccc([C@H]2Oc3cc(O)cc(O)c3C[C@H]2O)cc1	7
O=C(CSc1n[nH]c(Cc2ccccc2)n1)Nc1cccc(Cl)c1	28
COc1cccc(S(=O)(=O)N2CCCCN3[C@@H](CO)[C@@H](c4ccc(C#CCC(C)C)cc4)[C@@H]3C2)c1	-64
CCN1c2cc(Cl)ccc2C(=O)NC12CCN(C(=O)Nc1ccc(OC)cc1)CC2	285
CSc1ncc(C(=O)Nc2ccc(Oc3ccc4c(c3)OCO4)cc2)cn1	-103*
Cc1oc(-c2ccc(C(=O)NCCc3ccccc3)cc2)nc1CN1CCN(c2ccccc2)CC1	-59
Nc1nc2ccccc2n1CCN1CCOCC1	17
Cc1cc(Nc2ccc(Br)cc2)nc(-c2ccccc2O)n1	-85*
Cc1ccc2[nH]c(C(=O)N3CCN(c4ccccn4)CC3)c(NC(=O)c3ccc(F)cc3)c2c1	2
SMILES	Tg IFNy HTS
O=C1CCc2cc(S(=O)(=O)N3CCc4ccccc43)cc3c2N1CCC3	1
CCn1c(=O)c(-c2nc(-c3ccc(C)cc3C)no2)c(O)c2cc(F)ccc21	62
CC1Cc2cc(CN(C)C(=O)CCS(=O)(=O)c3cccc4cccnc34)ccc2O1 (stereo not given)	-26
COc1ccc(-c2nc(C)c(CCNS(=O)(=O)c3ccc([N+](=O)[O-])cc3)s2)cc1OC	i
Cc1cccc(NS(=O)(=O)c2cc3c4c(c2)CCN4C(=O)CC3)c1	-38
Cn1cc(-c2ccncc2)c(-c2ccc(CNC(=O)COCC3CCCCO3)cc2)n1 (stereo not given)	-92*
CC(C)NC(=O)N1CCC(c2cc3c(ncn3C)c(NCc3ccccc3)n2)CC1	-46
C[C@@H]1CCCCO[C@@H](CN(C)Cc2ccc(Cl)c(Cl)c2)[C@H](C)CN([C@@H](C)CO)C(=O)c2cc(NS(=O)(=O)c3cccs3)ccc2O1	-44
COc1ccc(NC(=O)C(=O)NCCc2csc(-c3ccc(C(F)(F)F)cc3)n2)cc1OC	51
CC(NC(=O)Cc1ccccn1)c1cnn(-c2ccccc2F)c1 (stereo not given)	6
COCCN1C(=O)CCc2cc(NS(=O)(=O)c3ccc(C)c(C)c3)ccc21	22
Cc1cccc(-c2nc(C)c(CCNC(=O)C(=O)Nc3c(C)cc(C)cc3C)s2)c1	-79*
CCOc1ccc2[nH]c(=O)c(CN3CCCN(C(=O)C4CC4)CC3)cc2c1	-83*
COc1ccccc1C1CCCN1C(=O)C1CCCN(c2nc(C)c3ccc(C)cc3n2)C1 (stereo not given)	13
CC1(C(=O)NCc2ccc(F)cc2F)CCN(C(=O)c2ccc(F)cc2)CC1	14
COc1ccc(C2CC(=O)c3cnn(-c4nc5ccccc5s4)c3C2)cc1 (stereo not given)	62
COCCN1CCO[C@H]2CCN(Cc3cncn3C)C[C@H]21	34
CNC(=O)c1nc2c(s1)CCN(C(=O)NCc1ccccc1)CC2	66
CCCN(CCC)S(=O)(=O)c1ccc(C(=O)Nc2ccc(F)cc2)cc1	-88*
Cc1ccc(Nc2nc(C(=O)Nc3cccc(Cl)c3)nc3ccccc23)cc1	5
O=C1Nc2cc(Cl)ccc2Oc2ccccc21	7
NC1=Nc2ccc(Cl)cc2C1(O)c1ccccc1 (stereo not given)	-97*
COC(C)(C)Cn1ccnc1-c1cc(F)ccc1-n1nc(C)cc1C	1
O=C(Nc1cccc2ccccc12)N1CCOCC1	181
Cc1ccoc1C(=O)N1C[C@@H]2COC[C@]2(COCc2cccnc2)C1	-4
SMILES	Tg IFNy HTS
Cc1ccccc1-c1ccc2c(c1)O[C@@H](CN(C)C(=O)Nc1ccc(C(F)(F)F)cc1)[C@@H](C)CN([C@H](C)CO)S2(=O)=O	66
COc1cc(C(=O)O)ccc1NC(=O)[C@@H]1N[C@@H](CC(C)(C)C)[C@](C#N)(c2ccc(Cl)cc2F)[C@H]1c1cccc(Cl)c1F	-80*
O=C(NCC1Cn2nnc(-c3ccccc3)c2CO1)[C@H]1CCCO1 (stereo not given in full)	-3
C=CCN1CC2(CCN(Cc3ccc4c(c3)OCO4)CC2)OCC1=O	7
CCc1nc2ccccc2n1CC(=O)NCCc1nc(C(C)(C)C)cs1	5
CN(C(=O)c1cc2cccnc2n(Cc2ccc(F)cc2)c1=O)C1CCCCC1	59
CCOC(=O)c1ccc(NC(=O)CSc2nnc(CNc3ccc(F)cc3)o2)cc1	-100*
CC(=O)N1CCC2(CC1)CC(C(=O)Nc1cccc(C#N)c1)c1ccccc12 (stereo not given)	1
COc1ccc(-c2nc(C)c(CCNC(=O)C(=O)Nc3ccccc3F)s2)cc1OC	65
O=C(Cn1ncc2c(N3CCCCCC3)ncnc21)NCc1cc(F)cc(F)c1	58
COC(=O)CCC(=O)N1CCc2c([nH]c3ccccc23)C1c1ccc(SC)cc1 (stereo not given)	57
COc1cccc(Nc2nc(-c3nnc(-c4ccc(C)cc4)o3)nc3ccccc23)c1	95
CCOc1cc2ncc(C#N)c(Nc3ccc(OCc4ccccn4)c(Cl)c3)c2cc1NC(=O)/C=C/CN(C)C	-81*
Cc1ccc2occ(CN(Cc3ccc4c(c3)OCO4)CC(C)O)c(=O)c2c1 (stereo not given)	-1
CC(CN(C)C)CN1c2ccccc2Sc2ccccc21 (stereo not given)	7
FC(F)(F)c1cc(Sc2cc(C(F)(F)F)nc3ccccc23)c2ccccc2n1	-11
CCC1(CC)CN(C(=O)CC2C(=O)NCCN2Cc2ccoc2)CCO1 (stereo not given)	4
Cc1cnn(Cc2ccc(C(=O)N3CCN(c4nsc5ccccc45)CC3)o2)c1	16
CCO[C@H]1CC[C@@H]2[C@@H]1OCCN2C(=O)c1ccc2ccccc2c1	-4
O=C(Sc1cccs1)C1CC2C=CC1CC2 (stereo not given)	-5
Cn1cncc1C(=O)N1CC2(CCNCC2)CC1C(=O)O (stereo not given)	1
